Activity calls are given as the source filed them. Unless noted, how the calls were made is not given here.
What was measured:
[1] = anti-His antibody binders, primary screen, artefact control for SMM control protein annotation, biochemical, small-molecule microarray, 635 nm fluorescence (AID 1128); settings: anti-His Alexa647 antibody binding, higher = more signal;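 further: score merges feature fluorescence with signal-to-noise for each printed compound spot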
[2] = tested on: Human papillomavirus type 1a E7 protein (residues 1-88); assay: HPV1a E7 small-molecule binders, primary screen, biochemical, small-molecule microarray, residues 1-88, 635 nm (AID 1129); settings: small-molecule microarray binding, fluorescence 635 nm; higher = more signal
[3] = target: Focal adhesion kinase 1 (Homo sapiens) (UniProt Q05397); assay: small-molecule microarray binders of FAK, primary screen, biochemical, 635/667 nm fluorescence, BSA, DTT (AID 1130); settings: PTK2 binding, 635 nm fluorescence, higher = more signal;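 further: composite of spot emission at 667 nm and signal to noise over triplicate slides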
Focal adhesion kinase 1 (Homo sapiens), sequence (Q05397 whole entry, looked up): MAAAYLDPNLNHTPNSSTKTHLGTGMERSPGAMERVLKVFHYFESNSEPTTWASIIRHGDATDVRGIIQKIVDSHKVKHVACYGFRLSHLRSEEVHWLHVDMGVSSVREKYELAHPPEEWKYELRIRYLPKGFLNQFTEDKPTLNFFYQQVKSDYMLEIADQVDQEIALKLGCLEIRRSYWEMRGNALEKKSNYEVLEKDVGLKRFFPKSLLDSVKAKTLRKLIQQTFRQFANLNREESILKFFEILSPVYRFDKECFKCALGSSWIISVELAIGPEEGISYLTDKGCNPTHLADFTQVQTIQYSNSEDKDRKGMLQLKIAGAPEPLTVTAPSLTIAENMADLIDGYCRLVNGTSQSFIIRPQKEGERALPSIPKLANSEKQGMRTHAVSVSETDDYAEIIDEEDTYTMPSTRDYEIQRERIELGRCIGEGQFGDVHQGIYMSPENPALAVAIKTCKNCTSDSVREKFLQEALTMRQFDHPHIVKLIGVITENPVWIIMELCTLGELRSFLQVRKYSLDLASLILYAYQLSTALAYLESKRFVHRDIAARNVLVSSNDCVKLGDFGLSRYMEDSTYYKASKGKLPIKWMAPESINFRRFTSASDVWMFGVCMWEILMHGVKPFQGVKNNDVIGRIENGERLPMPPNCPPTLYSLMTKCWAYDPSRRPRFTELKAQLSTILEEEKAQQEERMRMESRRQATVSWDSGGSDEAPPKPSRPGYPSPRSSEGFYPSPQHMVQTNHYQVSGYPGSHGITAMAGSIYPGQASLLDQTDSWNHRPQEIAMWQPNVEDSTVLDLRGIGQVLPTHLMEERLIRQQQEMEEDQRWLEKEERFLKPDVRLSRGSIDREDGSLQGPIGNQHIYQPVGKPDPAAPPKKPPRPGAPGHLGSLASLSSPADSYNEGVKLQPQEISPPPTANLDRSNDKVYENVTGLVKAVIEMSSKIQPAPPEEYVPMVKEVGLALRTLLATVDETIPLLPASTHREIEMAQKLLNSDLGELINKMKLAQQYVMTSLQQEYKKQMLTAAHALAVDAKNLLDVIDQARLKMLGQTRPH

[4] = tested on: Fibrinogen (Alexa647-labelled); assay: fibrinogen binders on compound microarrays, profiling panel, artefact control for SMM control-protein annotation, biochemical, small-molecule microarray, 635/667 nm fluorescence (AID 1131); settings: fibrinogen-A647 binding fluorescence, higher = more signal;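 further: z-score merges 667 nm fluorescence with per-spot signal-to-noise over triplicate slides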
[5] = target: Follistatin (Homo sapiens) (UniProt P19883); assay: follistatin binders on small-molecule microarrays, primary screen, biochemical, small-molecule microarray, 635/667 nm fluorescence (AID 1132); settings: FST binding, 635 nm fluorescence, higher = more signal
Follistatin (Homo sapiens), sequence (P19883 whole entry, looked up): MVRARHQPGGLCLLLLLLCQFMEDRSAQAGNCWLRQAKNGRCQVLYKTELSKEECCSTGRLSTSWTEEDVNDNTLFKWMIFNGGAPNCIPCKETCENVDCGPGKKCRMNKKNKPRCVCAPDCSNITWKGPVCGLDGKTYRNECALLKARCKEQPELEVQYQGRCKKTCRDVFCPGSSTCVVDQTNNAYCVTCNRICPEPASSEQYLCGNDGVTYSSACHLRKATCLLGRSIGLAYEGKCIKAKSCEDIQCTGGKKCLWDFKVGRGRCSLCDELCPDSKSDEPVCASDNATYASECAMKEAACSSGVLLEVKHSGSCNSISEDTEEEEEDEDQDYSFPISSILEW

[6] = target: Fibroblast growth factor 2 (Homo sapiens) (UniProt P09038); assay: FGF2 binders on small-molecule microarrays, primary screen, biochemical, small-molecule microarray, 635/667 nm fluorescence (AID 1133); settings: small-molecule microarray binding, FGF2, fluorescence 635/667; higher = more signal
Fibroblast growth factor 2 (Homo sapiens), sequence (P09038 whole entry, looked up): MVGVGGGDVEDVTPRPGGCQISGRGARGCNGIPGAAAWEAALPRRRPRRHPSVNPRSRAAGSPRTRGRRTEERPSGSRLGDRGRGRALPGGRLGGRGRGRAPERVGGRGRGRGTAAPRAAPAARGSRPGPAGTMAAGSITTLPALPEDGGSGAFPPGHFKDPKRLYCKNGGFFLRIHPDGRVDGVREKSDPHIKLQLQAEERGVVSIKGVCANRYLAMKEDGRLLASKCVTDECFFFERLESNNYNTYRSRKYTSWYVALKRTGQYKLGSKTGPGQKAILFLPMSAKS

[7] = mitochondrial membrane potential change in A549 cells, profiling panel, cell-based, JC-1 fluorescence, basal, 24 h, 100 nL (AID 1138); settings: higher = more signal;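 further: A549 lung adenocarcinoma cells under basal conditions with no added stimulus; test concentration not given here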
Lefty1 = Lefty1 binders on small-molecule microarrays, primary screen, biochemical, small-molecule microarray, 635/667 nm fluorescence (AID 1139); settings: small-molecule microarray binding, fluorescence 635/667; higher = more signal
[8] = tested on: wheat germ agglutinin (Triticum aestivum), Alexa647-labelled; assay: wheat germ agglutinin binders on compound microarrays, profiling panel, artefact control for SMM control-protein annotation, biochemical, small-molecule microarray, 635/667 nm fluorescence (AID 1140); settings: WGA-A647 binding, 635 nm fluorescence, higher = more signal;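 further: score merges 667 nm feature emission with signal to noise over triplicate slides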
[9] = target: Luciferin 4-monooxygenase (Photinus pyralis) (UniProt P08659); assay: firefly luciferase enzyme inhibitors, primary screen, biochemical, luminescence, purified enzyme, 2006 set (AID 1141); settings: SteadyGlo luminescence, 30 min, higher = more signal, called active from +8 up or from −8 down;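 further: cell-free assay with purified firefly luciferase at 100 ng per well in PBS; test concentration not given here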
Luciferin 4-monooxygenase (Photinus pyralis), sequence (P08659 whole entry, looked up): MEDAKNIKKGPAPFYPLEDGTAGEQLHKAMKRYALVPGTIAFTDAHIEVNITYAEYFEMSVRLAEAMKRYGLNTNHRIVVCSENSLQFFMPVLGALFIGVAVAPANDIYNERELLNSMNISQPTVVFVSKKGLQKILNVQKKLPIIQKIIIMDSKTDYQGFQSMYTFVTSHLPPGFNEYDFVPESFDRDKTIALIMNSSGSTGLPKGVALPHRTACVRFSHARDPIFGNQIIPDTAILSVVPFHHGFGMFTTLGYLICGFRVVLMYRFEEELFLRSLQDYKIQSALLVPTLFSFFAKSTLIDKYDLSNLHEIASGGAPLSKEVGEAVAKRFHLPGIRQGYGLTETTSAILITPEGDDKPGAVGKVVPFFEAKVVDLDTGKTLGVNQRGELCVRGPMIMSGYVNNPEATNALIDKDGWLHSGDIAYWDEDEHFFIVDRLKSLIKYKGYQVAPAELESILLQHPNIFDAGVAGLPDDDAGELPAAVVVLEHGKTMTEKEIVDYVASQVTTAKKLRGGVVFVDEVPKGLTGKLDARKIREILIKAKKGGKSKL

[10] = tested on: Wnt5a (protein binding on small-molecule microarray); assay: Wnt5a binders on small-molecule microarray, primary screen, biophysical, 635/667 nm fluorescence (AID 1142); settings: 635 nm fluorescence, higher = more signal;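 further: fluorescence read at 667 nm with signal to noise per printed feature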
[11] = cell viability in Huh7 cells, primary screen, cytotoxicity control for HCV replication inhibitor project, CellTiter-Glo luminescence, basal, 48 h (AID 1143); settings: Huh7 HCV replicon, higher = more signal, called active from +8 up or from −8 down;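 further: Huh7 hepatoma cells carrying a hepatitis C replication reporter with no stimulus; test concentration not given here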
[12] = P. aeruginosa biofilm formation inhibitors, primary screen, PAO1 strain, BacTiter-Glo luminescence, LB-PBS (AID 1144); settings: 12 h, higher = more signal
[13] = CREB reporter modulators without forskolin, primary screen, cell-based, PC12, CRE-LacZ reporter, unstimulated (AID 1145); settings: no forskolin, luminescence, 4.5 h, higher = more signal, called active from +8 up or from −8 down
[14] = CREB reporter modulators under forskolin, primary screen, cell-based, PC12, CRE-LacZ reporter, forskolin-stimulated (AID 1146); settings: luminescence, 4.5 h, higher = more signal, called active from +8 up or from −8 down;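 further: PC12 cells with 6xCRE LacZ reporter stimulated by forskolin 10 µM; beta-galactosidase reporter signal reflecting CREB driven transcription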
[15] = target: Streptavidin (Streptomyces avidinii) (UniProt P22629); assay: streptavidin binders on small-molecule microarray, primary screen, artefact control for SMM compound annotation, biophysical, 635/667 nm fluorescence (AID 1147); settings: streptavidin binding, higher = more signal;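 further: signal reflects streptavidin binding to arrayed compounds as a control protein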
Streptavidin (Streptomyces avidinii), sequence (P22629 whole entry, looked up): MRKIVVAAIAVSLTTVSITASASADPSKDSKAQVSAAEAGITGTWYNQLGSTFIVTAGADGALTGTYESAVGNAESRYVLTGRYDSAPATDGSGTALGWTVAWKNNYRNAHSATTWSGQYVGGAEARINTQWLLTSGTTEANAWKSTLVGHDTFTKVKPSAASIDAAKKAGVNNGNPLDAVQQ

[16] = small-molecule binders of probe aInhba, primary screen, biochemical, small-molecule microarray, 635/667 nm fluorescence (AID 1148); settings: higher = more signal;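 further: score merges 667nm spot fluorescence with signal-to-noise for antibody binding to printed compounds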
Torsin-1A (Homo sapiens) [17] = target: Torsin-1A (Homo sapiens) (UniProt O14656); assay: torsin A binders from cell lysate, primary screen, small-molecule microarray, wild-type, 635/667 nm (AID 1149); settings: COS7 hTOR1A-WT lysate, 635 nm fluorescence, higher = more signal
Torsin-1A (Homo sapiens), sequence (O14656 whole entry, looked up): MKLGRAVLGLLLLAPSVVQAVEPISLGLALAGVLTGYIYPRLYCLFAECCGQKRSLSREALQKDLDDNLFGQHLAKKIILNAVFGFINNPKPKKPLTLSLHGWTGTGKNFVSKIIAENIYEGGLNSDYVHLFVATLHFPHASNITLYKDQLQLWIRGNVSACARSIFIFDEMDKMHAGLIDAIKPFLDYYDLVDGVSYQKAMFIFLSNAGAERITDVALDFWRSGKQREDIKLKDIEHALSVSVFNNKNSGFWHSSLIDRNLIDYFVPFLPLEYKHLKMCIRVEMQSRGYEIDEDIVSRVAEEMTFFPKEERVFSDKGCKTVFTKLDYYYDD

Torsin-1A (Homo sapiens) [18] = target: Torsin-1A (Homo sapiens) (UniProt O14656); assay: small-molecule binders of mutant TOR1A in lysate, primary screen, cell lysate, small-molecule microarray, COS7 lysate, 635/667 nm fluorescence (AID 1150); settings: COS7 hTOR1A mutant lysate, 635 nm fluorescence, higher = more signal;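 further: score pools 667 nm emission and signal to noise measuring lysate protein binding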
[19] = tested on: Sonic hedgehog protein (Shh); assay: small-molecule binders of Shh protein, primary screen, biochemical, small-molecule microarray, 635/667 nm fluorescence (AID 1151); settings: small-molecule microarray binding, 635 nm fluorescence; higher = more signal;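 further: Shh protein binding to compounds spotted on small-molecule microarray slides; score combines spot fluorescence intensity with signal-to-noise across triplicate slides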

| SMILES | composite z-score [1] | composite z-score [2] | composite z-score [3] | composite z-score [4] | composite z-score [5] | composite z-score [6] | z-score [7] | composite z-score (Lefty1) | composite z-score [8] | z-score [9] | composite z-score [10] | z-score [11] | z-score [12] | z-score [13] | z-score [14] | composite z-score [15] | composite z-score [16] | composite z-score (Torsin-1A (Homo sapiens) [17]) | composite z-score (Torsin-1A (Homo sapiens) [18]) | composite z-score [19] |
| --- | --- | --- | --- | --- | --- | --- | --- | --- | --- | --- | --- | --- | --- | --- | --- | --- | --- | --- | --- | --- |
| CCCCCN1CC=CC23O[C@@H]4C=CCOC(=O)[C@@H]4[C@H]2C(=O)N(C(CO)C(C)C)[C@@H]3C1=O (stereo not given in full) | 0.373 | -1.02 | -0.565 | -0.217 | 0.142 | -0.533 | -0.348 | 0.0028 | -0.521 | 0.281 (inactive) | -0.389 | -0.524 (inactive) | 0.921 (inactive) | -0.757 (inactive) | 0.371 (inactive) | -0.263 | 0.0013 | -1.34 | -1.38 | 0.298 |
| COc1ccc(O[C@H]2C=C[C@@H](c3ccccc3)O[C@@H]2COC(=O)CCC(C)=NOC[C@@H](C)[C@H](OCc2ccccc2)C(C)C)cc1 | 0.904 | -0.834 | -0.592 | -1.24 | -0.865 | -0.621 | -0.345 | -0.338 | -0.606 | 1.05 (inactive) | -0.348 | -1.55 (inactive) | -0.0552 (inactive) | -0.901 (inactive) | 0.468 (inactive) | -0.892 | -0.203 | -0.416 | -0.632 | -0.155 |
| CCCC[C@@H]1C[C@H]1[C@@H](NS(=O)(=O)c1cccc2cccnc12)c1ccc(-c2ccccc2)cc1 | 0.983 | 1.08 | 0.479 | -0.809 | 0.0634 | -1.06 | 0.164 | -0.805 | 0.366 | 0.633 (inactive) | -0.0366 | -0.325 (inactive) | -1.02 (inactive) | 0.204 (inactive) | 1.62 (inactive) | 0.731 | 0.134 | -0.199 | -0.199 | -1.66 |
| CCOC(=O)[C@H](Cc1ccccc1)NC(=O)CCC1CC(OC(=O)NCc2ccc3c(c2)OCO3)CC2(CCCC(COC(=O)NCC3CCCCC3)O2)O1 (stereo not given in full) | 0.273 | 1.18 | 0.188 | 0.91 | 0.904 | 0.48 | 0.491 | 0.876 | 0.206 | 0.986 (inactive) | 0.0472 | -0.734 (inactive) | -0.0126 (inactive) | -0.613 (inactive) | -0.177 (inactive) | 0.592 | -0.0289 | -0.407 | 0.538 | 1.36 |
| CO[C@@H]1COC(=O)CC=C[C@@H](C)COC(=O)[C@H](COCc2ccccc2)NC(=O)CC=C[C@H]1C | -0.105 | -1.04 | -0.765 | -1.55 | 1.24 | 1.73 | -0.378 | 1.57 | -0.672 | -0.336 (inactive) | -0.146 | 0.185 (inactive) | 0.324 (inactive) | 0.605 (inactive) | -0.201 (inactive) | -0.214 | -0.128 | 2.33 | 2.51 | 1.77 |

— PubChem BioAssay
